From PubChem BioAssay come the findings set out here.

A short description of assay [1]: anti-His antibody binders, primary screen, artefact control for SMM control protein annotation, biochemical, small-molecule microarray, 635 nm fluorescence (AID 1128).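 Also: score merges feature fluorescence with signal-to-noise for each printed compound spot.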 The following applies: anti-His Alexa647 antibody binding, higher = more signal.
For assay [2], the system named is Human papillomavirus type 1a E7 protein (residues 1-88). As to the kind of experiment: HPV1a E7 small-molecule binders, primary screen, biochemical, small-molecule microarray, residues 1-88, 635 nm (AID 1129). The following applies: small-molecule microarray binding, fluorescence 635 nm; higher = more signal.
Assay [3] concerns the target Focal adhesion kinase 1 (Homo sapiens) (UniProt Q05397). The assay can be described thus: small-molecule microarray binders of FAK, primary screen, biochemical, 635/667 nm fluorescence, BSA, DTT (AID 1130).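 Also: composite of spot emission at 667 nm and signal to noise over triplicate slides.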 The following applies: PTK2 binding, 635 nm fluorescence, higher = more signal.
The test system of assay [4] is Fibrinogen (Alexa647-labelled). The assay can be described thus: fibrinogen binders on compound microarrays, profiling panel, artefact control for SMM control-protein annotation, biochemical, small-molecule microarray, 635/667 nm fluorescence (AID 1131).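 Also: z-score merges 667 nm fluorescence with per-spot signal-to-noise over triplicate slides.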 The following applies: fibrinogen-A647 binding fluorescence, higher = more signal.
Assay [5] concerns the target Follistatin (Homo sapiens) (UniProt P19883). The assay can be described thus: follistatin binders on small-molecule microarrays, primary screen, biochemical, small-molecule microarray, 635/667 nm fluorescence (AID 1132). The following applies: FST binding, 635 nm fluorescence, higher = more signal.
Assay [6] concerns the target Fibroblast growth factor 2 (Homo sapiens) (UniProt P09038). As to the kind of experiment: FGF2 binders on small-molecule microarrays, primary screen, biochemical, small-molecule microarray, 635/667 nm fluorescence (AID 1133). The note with it: small-molecule microarray binding, FGF2, fluorescence 635/667; higher = more signal.
Assay [7] can be described thus: mitochondrial membrane potential change in A549 cells, profiling panel, cell-based, JC-1 fluorescence, basal, 24 h, 100 nL (AID 1138).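 Also: A549 lung adenocarcinoma cells under basal conditions with no added stimulus; test concentration not given here.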 The note with it: higher = more signal.
A further assay has as its system Lefty1. The assay can be described thus: Lefty1 binders on small-molecule microarrays, primary screen, biochemical, small-molecule microarray, 635/667 nm fluorescence (AID 1139). The following applies: small-molecule microarray binding, fluorescence 635/667; higher = more signal.
The test system of assay [8] is wheat germ agglutinin (Triticum aestivum), Alexa647-labelled. The assay can be described thus: wheat germ agglutinin binders on compound microarrays, profiling panel, artefact control for SMM control-protein annotation, biochemical, small-molecule microarray, 635/667 nm fluorescence (AID 1140).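 Also: score merges 667 nm feature emission with signal to noise over triplicate slides.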 The following applies: WGA-A647 binding, 635 nm fluorescence, higher = more signal.

Assay [9] addresses Luciferin 4-monooxygenase (Photinus pyralis) (UniProt P08659). The assay can be described thus: firefly luciferase enzyme inhibitors, primary screen, biochemical, luminescence, purified enzyme, 2006 set (AID 1141).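 Also: cell-free assay with purified firefly luciferase at 100 ng per well in PBS; test concentration not given here.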 The note with it: SteadyGlo luminescence, 30 min, higher = more signal, called active from +8 up or from −8 down.
Assay [10] concerns Wnt5a (protein binding on small-molecule microarray). The assay can be described thus: Wnt5a binders on small-molecule microarray, primary screen, biophysical, 635/667 nm fluorescence (AID 1142).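 Also: fluorescence read at 667 nm with signal to noise per printed feature.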 The following applies: 635 nm fluorescence, higher = more signal.
The nature of assay [11]: cell viability in Huh7 cells, primary screen, cytotoxicity control for HCV replication inhibitor project, CellTiter-Glo luminescence, basal, 48 h (AID 1143).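 Also: Huh7 hepatoma cells carrying a hepatitis C replication reporter with no stimulus; test concentration not given here.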 The note with it: Huh7 HCV replicon, higher = more signal, called active from +8 up or from −8 down.
Assay [12] in a line: P. aeruginosa biofilm formation inhibitors, primary screen, PAO1 strain, BacTiter-Glo luminescence, LB-PBS (AID 1144). The following applies: 12 h, higher = more signal.
Assay [13] in a line: CREB reporter modulators without forskolin, primary screen, cell-based, PC12, CRE-LacZ reporter, unstimulated (AID 1145). The following applies: no forskolin, luminescence, 4.5 h, higher = more signal, called active from +8 up or from −8 down.
A short description of assay [14]: CREB reporter modulators under forskolin, primary screen, cell-based, PC12, CRE-LacZ reporter, forskolin-stimulated (AID 1146).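 Also: PC12 cells with 6xCRE LacZ reporter stimulated by forskolin 10 µM; beta-galactosidase reporter signal reflecting CREB driven transcription.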 The following applies: luminescence, 4.5 h, higher = more signal, called active from +8 up or from −8 down.
The target of assay [15] is Streptavidin (Streptomyces avidinii) (UniProt P22629). As to the kind of experiment: streptavidin binders on small-molecule microarray, primary screen, artefact control for SMM compound annotation, biophysical, 635/667 nm fluorescence (AID 1147).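 Also: signal reflects streptavidin binding to arrayed compounds as a control protein.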 The following applies: streptavidin binding, higher = more signal.
Assay [16] is described as follows: small-molecule binders of probe aInhba, primary screen, biochemical, small-molecule microarray, 635/667 nm fluorescence (AID 1148).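 Also: score merges 667nm spot fluorescence with signal-to-noise for antibody binding to printed compounds.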 The note with it: higher = more signal.
The target of assay [17] is Torsin-1A (Homo sapiens) (UniProt O14656). The assay can be described thus: torsin A binders from cell lysate, primary screen, small-molecule microarray, wild-type, 635/667 nm (AID 1149). The note with it: COS7 hTOR1A-WT lysate, 635 nm fluorescence, higher = more signal.
Assay [18] has the same target. As to the kind of experiment: small-molecule binders of mutant TOR1A in lysate, primary screen, cell lysate, small-molecule microarray, COS7 lysate, 635/667 nm fluorescence (AID 1150).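 Also: score pools 667 nm emission and signal to noise measuring lysate protein binding.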 The following applies: COS7 hTOR1A mutant lysate, 635 nm fluorescence, higher = more signal.
The test system of assay [19] is Sonic hedgehog protein (Shh). The assay can be described thus: small-molecule binders of Shh protein, primary screen, biochemical, small-molecule microarray, 635/667 nm fluorescence (AID 1151).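 Also: Shh protein binding to compounds spotted on small-molecule microarray slides; score combines spot fluorescence intensity with signal-to-noise across triplicate slides.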 The following applies: small-molecule microarray binding, 635 nm fluorescence; higher = more signal.

Each structure is given as a SMILES string. Calls of active or inactive are those of the source. Unless noted, no rule for the calls is given here.

Chain of Focal adhesion kinase 1 (Homo sapiens) (Q05397 whole entry, looked up): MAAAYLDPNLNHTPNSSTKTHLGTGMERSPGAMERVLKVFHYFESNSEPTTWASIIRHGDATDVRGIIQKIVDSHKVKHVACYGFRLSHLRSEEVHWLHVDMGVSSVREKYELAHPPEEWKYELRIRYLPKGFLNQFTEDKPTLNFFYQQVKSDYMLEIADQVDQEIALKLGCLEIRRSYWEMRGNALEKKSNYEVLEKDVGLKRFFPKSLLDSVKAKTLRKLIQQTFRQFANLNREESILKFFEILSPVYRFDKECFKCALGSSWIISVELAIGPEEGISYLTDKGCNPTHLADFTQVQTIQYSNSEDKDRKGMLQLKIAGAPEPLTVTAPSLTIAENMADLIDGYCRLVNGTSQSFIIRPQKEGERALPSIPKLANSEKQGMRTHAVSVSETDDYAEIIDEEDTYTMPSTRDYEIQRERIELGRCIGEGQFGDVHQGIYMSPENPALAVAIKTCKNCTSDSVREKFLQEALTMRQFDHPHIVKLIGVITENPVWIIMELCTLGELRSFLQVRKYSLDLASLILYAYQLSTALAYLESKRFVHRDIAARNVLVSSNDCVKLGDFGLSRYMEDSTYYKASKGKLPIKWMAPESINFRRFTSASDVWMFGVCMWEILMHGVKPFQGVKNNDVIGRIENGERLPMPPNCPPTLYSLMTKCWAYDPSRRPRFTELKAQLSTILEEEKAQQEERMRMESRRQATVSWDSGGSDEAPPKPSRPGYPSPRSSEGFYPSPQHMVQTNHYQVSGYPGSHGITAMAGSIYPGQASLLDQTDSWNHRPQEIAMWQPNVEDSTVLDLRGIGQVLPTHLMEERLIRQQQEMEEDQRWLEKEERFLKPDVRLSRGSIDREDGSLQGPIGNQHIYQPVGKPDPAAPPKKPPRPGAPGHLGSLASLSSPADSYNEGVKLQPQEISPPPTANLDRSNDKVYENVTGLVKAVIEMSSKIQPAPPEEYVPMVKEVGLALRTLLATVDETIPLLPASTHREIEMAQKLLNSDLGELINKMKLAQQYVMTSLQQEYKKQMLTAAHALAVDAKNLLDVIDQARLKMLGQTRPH
Chain of Fibroblast growth factor 2 (Homo sapiens) (P09038 whole entry, looked up): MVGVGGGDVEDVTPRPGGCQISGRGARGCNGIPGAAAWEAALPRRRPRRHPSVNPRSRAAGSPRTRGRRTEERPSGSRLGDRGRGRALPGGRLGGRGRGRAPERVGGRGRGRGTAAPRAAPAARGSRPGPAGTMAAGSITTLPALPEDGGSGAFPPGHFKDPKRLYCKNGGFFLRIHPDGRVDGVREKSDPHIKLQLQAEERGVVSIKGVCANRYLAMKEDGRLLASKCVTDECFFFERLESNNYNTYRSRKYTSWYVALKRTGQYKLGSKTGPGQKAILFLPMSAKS
Chain of Luciferin 4-monooxygenase (Photinus pyralis) (P08659 whole entry, looked up): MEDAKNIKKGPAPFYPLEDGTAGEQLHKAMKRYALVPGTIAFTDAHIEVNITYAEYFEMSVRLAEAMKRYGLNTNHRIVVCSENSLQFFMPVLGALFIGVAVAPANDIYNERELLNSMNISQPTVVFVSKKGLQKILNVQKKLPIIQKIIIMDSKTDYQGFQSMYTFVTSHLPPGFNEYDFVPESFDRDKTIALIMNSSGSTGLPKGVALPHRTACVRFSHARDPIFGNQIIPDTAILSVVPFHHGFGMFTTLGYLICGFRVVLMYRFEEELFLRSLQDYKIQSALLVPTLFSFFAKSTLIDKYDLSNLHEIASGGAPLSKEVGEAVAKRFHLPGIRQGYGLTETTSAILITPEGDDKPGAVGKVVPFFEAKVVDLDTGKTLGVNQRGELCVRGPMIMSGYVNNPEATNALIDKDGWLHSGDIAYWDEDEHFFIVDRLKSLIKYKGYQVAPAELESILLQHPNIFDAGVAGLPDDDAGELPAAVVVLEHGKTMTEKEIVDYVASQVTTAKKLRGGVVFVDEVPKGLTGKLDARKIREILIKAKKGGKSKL
Chain of Follistatin (Homo sapiens) (P19883 whole entry, looked up): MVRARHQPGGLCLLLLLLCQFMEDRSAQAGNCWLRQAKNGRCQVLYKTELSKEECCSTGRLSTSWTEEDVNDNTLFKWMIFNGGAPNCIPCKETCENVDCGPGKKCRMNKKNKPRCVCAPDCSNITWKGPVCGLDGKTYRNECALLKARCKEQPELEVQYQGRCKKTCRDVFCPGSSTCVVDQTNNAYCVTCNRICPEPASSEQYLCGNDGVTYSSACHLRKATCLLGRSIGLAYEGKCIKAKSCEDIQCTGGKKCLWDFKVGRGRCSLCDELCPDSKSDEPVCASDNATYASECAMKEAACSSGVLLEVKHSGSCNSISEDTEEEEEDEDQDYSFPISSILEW
Chain of Streptavidin (Streptomyces avidinii) (P22629 whole entry, looked up): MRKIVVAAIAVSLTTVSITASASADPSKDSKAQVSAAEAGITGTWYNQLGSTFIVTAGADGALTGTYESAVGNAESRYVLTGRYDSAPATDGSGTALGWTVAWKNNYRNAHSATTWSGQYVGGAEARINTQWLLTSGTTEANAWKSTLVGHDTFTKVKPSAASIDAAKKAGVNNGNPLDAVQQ
Chain of Torsin-1A (Homo sapiens) (O14656 whole entry, looked up): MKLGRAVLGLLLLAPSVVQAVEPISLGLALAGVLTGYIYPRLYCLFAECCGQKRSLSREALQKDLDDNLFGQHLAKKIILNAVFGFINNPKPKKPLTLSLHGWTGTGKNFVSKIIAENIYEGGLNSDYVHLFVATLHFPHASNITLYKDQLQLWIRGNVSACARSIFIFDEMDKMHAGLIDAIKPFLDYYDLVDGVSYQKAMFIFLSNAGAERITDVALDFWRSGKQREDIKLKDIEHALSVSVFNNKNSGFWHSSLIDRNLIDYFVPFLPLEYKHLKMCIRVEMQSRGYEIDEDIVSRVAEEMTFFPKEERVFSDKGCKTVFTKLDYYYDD

Take `CCOC(=O)[C@H](CC(C)C)NC(=O)CCC1CC(OC(=O)NCCc2ccc(F)cc2)CC2(CCCC(COC(=O)NCCC(C)C)O2)O1` (stereo not given in full): the composite z-score is 1.79 in assay [1]; 0.0471 in [2]; 0.459 in [3]; 0.818 in assay [4]; 0.601 in [5]; 0.0263 in assay [6]. For the same compound, the composite z-score in the assay on Lefty1 was 0.304; in assay [8], 0.421; in assay [10], -0.0436; in [15] it was 2.06; in assay [16], -0.0963; with Torsin-1A (Homo sapiens) [17], -0.239. Moreover, the figures for the composite z-score (with Torsin-1A (Homo sapiens) [18]; in [19]) were 0.204 and 0.318, respectively. Besides, the z-score was 0.427 in assay [7]; 0.403 (inactive) in [9]; -0.439 (inactive) in assay [11]; 0.288 (inactive) in assay [12]; 0.91 (inactive) in [13]; -0.457 (inactive) in [14].

As to `CCOC(=O)[C@H](Cc1ccccc1)NC(=O)CCC1CC(OC(=O)NCc2ccc3c(c2)OCO3)CC2(CCCC(COC(=O)NCCc3ccccc3OC)O2)O1` (stereo not given in full), the composite z-score in assay [1] came out at 0.969; in [2] it was 1.2; in [3], 0.492; in assay [4], 1; in assay [5], 1.07; in [6], 1.32. For the same compound, the composite z-score in the assay on Lefty1 is 1.36; in [8], 0.63; in [10], 0.296; in [15], 1.19; in assay [16], -0.0937; in the assay with Torsin-1A (Homo sapiens) [17], 0.479. Moreover, the composite z-score with Torsin-1A (Homo sapiens) [18] came out at 0.252; in assay [19], 0.995. For the same compound, the z-score in assay [7] was -0.654; in assay [9] it was 0.274 (inactive); in assay [11] it was -0.415 (inactive); in assay [12], 0.8 (inactive); in [13], 17.2 (active); in assay [14], 0.109 (inactive).

For the compound `CO[C@@H]1COC(=O)CC=C[C@@H](C)[C@@H]2C=C[C@H](O)[C@@H](COC(=O)CC=C[C@H]1C)O2`, the composite z-score in assay [1] is -0.143; in assay [2], -1.07; in [3] it was -0.649; in [4] it was -0.616; in [5] it was 1.45; in assay [6], 1.3. The composite z-score in the assay with Lefty1 is 1.66; in assay [8], -0.448; in assay [10], -0.186; in assay [15] it was -0.0274; in assay [16], -0.255; with Torsin-1A (Homo sapiens) [17] it was 2.58. The composite z-score amounted to 1.72 in the assay with Torsin-1A (Homo sapiens) [18] and 2.13 in [19]. Further, the z-score is 1.81 in [7]; -1.35 (inactive) in assay [9]; -0.256 (inactive) in assay [11]; 0.177 (inactive) in [12]; 0.877 (inactive) in [13]; -0.0355 (inactive) in assay [14].

In the case of `COc1ccc(COC(=O)NN=C2C[C@@H](O)[C@@H](O)[C@@H]3[C@@H]4C(=O)N(c5ccc(F)cc5F)C(=O)[C@@H]4CC[C@H]23)cc1`, the composite z-score is 0.524 in assay [1]; -0.199 in [2]; 0.168 in [3]; 0.89 in assay [4]; -0.469 in assay [5]; 0.0314 in assay [6]. Further, the composite z-score in the assay with Lefty1 was -0.773; in assay [8], 0.4; in assay [10], 0.118; in assay [15], 1.19; in assay [16], -0.0719; in the assay with Torsin-1A (Homo sapiens) [17], -0.309. The figures for the composite z-score (with Torsin-1A (Homo sapiens) [18]; in assay [19]) were 0.627 and -1.52, respectively. In addition, the z-score in assay [7] was -0.654; in assay [9] it was 0.732 (inactive); in [11], -1.64 (inactive); in assay [12] it was -0.597 (inactive); in assay [13] it was -1.02 (inactive); in assay [14] it was 0.454 (inactive).
